# Measured values published in the supplement of paper PMC8728848.
# The entries come from a sample that favours the strongest signals as a whole.
# What was measured:
# Experiment in all cases: glycan array binding signal (z-score within array); higher = stronger binding
# Details in all cases: glycan notation: IUPAC condensed, linker removed; mutation: E321K
# [1] = target: Fuc(a1-2)Gal(b1-4)[Fuc(a1-3)]GlcNAc
# How it was run: (§1)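 Glycan array data came from 3228 arrays in the Consortium for Functional Glycomics database, and only arrays with an available protein sequence were kept. Glycan names were put into IUPAC-condensed notation, and columns mapping to the same glycan were averaged. The binding signal is a within-array Z-score, averaged across arrays of one protein sequence run at different concentrations or buffers and across linkers. A negative Z-score can be read as non-binding.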
# [2] = target: Fuc(a1-2)[GalNAc(a1-3)]Gal(b1-3)GlcNAc
# How it was run: as §1
# [3] = target: Fuc(a1-2)[GalNAc(b1-3)]Gal
# How it was run: as §1
# Gal(a1-3)Gal = target: Gal(a1-3)Gal
# How it was run: as §1
# Gal(a1-3)Gal(b1-4)GlcNAc = target: Gal(a1-3)Gal(b1-4)GlcNAc
# How it was run: as §1
# [4] = target: Gal(b1-4)GalNAc(a1-3)[Fuc(a1-2)]Gal(b1-4)GlcNAc
# How it was run: as §1
# Gal(b1-4)Glc = target: Gal(b1-4)Glc
# How it was run: as §1
# [5] = target: Gal(b1-4)GlcNAc(b1-3)Gal(b1-3)GlcNAc
# How it was run: as §1
# [6] = target: Gal(b1-4)GlcNAc(b1-3)GalNAc
# How it was run: as §1
# [7] = target: Gal(b1-4)GlcNAc(b1-6)[Gal(b1-3)]GalNAc
# How it was run: as §1
# Gal6S(b1-4)Glc6S = target: Gal6S(b1-4)Glc6S
# How it was run: as §1
# [8] = target: GlcNAc(b1-3)[GlcNAc(b1-6)]GalNAc
# How it was run: as §1
# GlcNAc(b1-4)GlcNAc = target: GlcNAc(b1-4)GlcNAc
# How it was run: as §1
# [9] = target: GlcNAc(b1-4)GlcNAc(b1-4)GlcNAc(b1-4)GlcNAc(b1-4)GlcNAc(b1-4)GlcNAc
# How it was run: as §1
# [10] = target: Man(a1-2)Man(a1-2)Man(a1-6)[Man(a1-3)]Man
# How it was run: as §1
# [11] = target: Neu5Ac(a2-3)Gal(b1-3)GalNAc6S
# How it was run: as §1
# [12] = target: Neu5Ac(a2-3)Gal(b1-4)GlcNAc(b1-3)Gal(b1-3)GlcNAc
# How it was run: as §1
# [13] = target: Neu5Ac(a2-3)Gal(b1-4)GlcNAc(b1-3)Gal(b1-4)[Fuc(a1-3)]GlcNAc
# How it was run: as §1
# [14] = target: Neu5Ac(a2-3)Gal6S(b1-4)GlcNAc
# How it was run: as §1
# [15] = target: Neu5Ac(a2-3)GalNAc(b1-4)GlcNAc
# How it was run: as §1
# [16] = target: Neu5Ac(a2-6)Gal(b1-4)GlcNAc(b1-2)Man(a1-3)[GlcNAc(b1-2)Man(b1-4)GlcNAc(b1-2)Man(a1-6)]Man(b1-4)GlcNAc(b1-4)GlcNAc
# How it was run: as §1
# [17] = target: Neu5Ac(a2-6)Gal(b1-4)GlcNAc(b1-3)Gal(b1-4)GlcNAc
# How it was run: as §1
# [18] = target: Neu5Ac(a2-8)Neu5Ac(a2-8)Neu5Ac
# How it was run: as §1
# [19] = target: Neu5Ac(a2-8)Neu5Ac(a2-8)Neu5Ac(a2-3)Gal(b1-4)Glc
# How it was run: as §1
# Neu5Ac(b2-6)GalNAc = target: Neu5Ac(b2-6)GalNAc
# How it was run: as §1
binder,measurement,setting,value
Surfactant Protein D (Human); Neck + Carbohydrate Recognition Domain (NCRD) (Homo sapiens) (protein) MLLFLLSALVLLTQPLGYLEAEMKTYSHRTMPSACTLVMCSSVESGLPGRDRDGREGPRGEKGDPGLPGAAGQAGMPGQAGPVGPKGDNGSVGEPGPKGDTGPSGPPGPPGVPGPAGREGALGKQGNIGPQGKPGPKGEAGPKGEVGAPGMQGSAGARGLAGPKGERGVPGERGVPGNTGAAGSAGAMGPQGSPGARGPPGLKGDKGIPGDKGAKGESGLPDVASLRQQVEALQGQVQHLQAAFSQYKKVELFPNGQSVGEKIFKTAQFVKPFTEAQLLCTQAGGQLASPRSAAENAALQQLVVAKNEAAFLSMTDSKTEGKFTYPTGESLVYSNWAPGKPNDDGGSEDCVEIFTNGKWNDRACGEKRLVVCEF,glycan array binding signal (z-score),[1],-0.011
same,glycan array binding signal (z-score),[2],-0.437
same,glycan array binding signal (z-score),[3],-0.418
same,glycan array binding signal (z-score),Gal(a1-3)Gal,-0.277
same,glycan array binding signal (z-score),Gal(a1-3)Gal(b1-4)GlcNAc,0.494
same,glycan array binding signal (z-score),[4],-0.87
same,glycan array binding signal (z-score),Gal(b1-4)Glc,-0.968
same,glycan array binding signal (z-score),[5],-0.871
same,glycan array binding signal (z-score),[6],-0.758
same,glycan array binding signal (z-score),[7],-0.831
same,glycan array binding signal (z-score),Gal6S(b1-4)Glc6S,2.78
same,glycan array binding signal (z-score),[8],-0.62
same,glycan array binding signal (z-score),GlcNAc(b1-4)GlcNAc,2.94
same,glycan array binding signal (z-score),[9],-0.106
same,glycan array binding signal (z-score),[10],0
same,glycan array binding signal (z-score),[11],0.404
same,glycan array binding signal (z-score),[12],-0.578
same,glycan array binding signal (z-score),[13],0.062
same,glycan array binding signal (z-score),[14],0.549
same,glycan array binding signal (z-score),[15],3.92
same,glycan array binding signal (z-score),[16],5.34
same,glycan array binding signal (z-score),[17],-0.587
same,glycan array binding signal (z-score),[18],-0.381
same,glycan array binding signal (z-score),[19],-0.475
same,glycan array binding signal (z-score),Neu5Ac(b2-6)GalNAc,3.67
